Test results as given in PubChem BioAssay (NCI).
Compounds without any hit were thinned out: in the full panel of roughly 79,000, 15% have a hit. Unmarked numbers belong to inactive results. Active and inactive are the calls of the source. No stated cut-off is given here; in the data, active means growth inhibition above about 70%; inactive means the rest. Where a SMILES comes first, the peptide text is derived from it. The star is where a group is joined. Myristoyl = CCCCCCCCCCCCCC(=O)*

Key:
[1] = NCI Yeast Anticancer Drug Screen. Data for the rad50 strain (AID 155);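 further: 0% = growth of vehicle-only cultures of the same strain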; conditions: S. cerevisiae rad50 strain growth inhibition; at 50.0 µM; active compounds read high
Outline: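 Vehicle-treated cultures provide the reference for the growth inhibition reported for compound-exposed, repair-deficient yeast.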

[2] = NCI Yeast Anticancer Drug Screen. Data for the mec2-1 strain (AID 157); conditions: S. cerevisiae mec2-1 strain, at 50.0 µM, active compounds read high
Outline: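 Strain: mec2-1 (DNA repair/cell cycle alteration). Compound exposure, then growth measured; inhibition expressed relative to vehicle.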

[3] = NCI Yeast Anticancer Drug Screen. Data for the sgs1 mgt1 strain (AID 161);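 further: 0% = growth of cultures given vehicle only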; conditions: S. cerevisiae sgs1 mgt1 strain, at 50.0 µM, active compounds read high
Outline: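 Test agents were incubated with a DNA-repair-mutant yeast strain. Growth was then read and compared against vehicle-treated controls.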

[4] = NCI Yeast Anticancer Drug Screen. Data for the cln2 rad14 strain (AID 165);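 further: 0% = growth equal to vehicle treated cultures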; conditions: S. cerevisiae cln2 rad14 strain, at 50.0 µM, active compounds read high
Outline: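 Compounds are applied to the cln2 rad14 yeast strain, and growth is then compared with that of vehicle-treated cultures to give inhibition.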

[5] = NCI Yeast Anticancer Drug Screen. Data for the bub3 strain (AID 167); conditions: S. cerevisiae bub3 mutant strain, at 50.0 µM, active compounds read high
Outline: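 Mutant yeast screening strain plus compound; vehicle-treated cultures serve as the 0% inhibition reference.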

[6] = NCI Yeast Anticancer Drug Screen. Data for the mlh1 rad18 strain (AID 175); conditions: S. cerevisiae mlh1 rad18 strain growth inhibition; at 50.0 µM; active compounds read high
Outline: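 Read-out is yeast growth inhibition, calculated against vehicle-only controls. The compound was applied to a strain engineered with DNA damage repair alterations.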

| SMILES | growth inhibition [1] [%] | growth inhibition [2] [%] | growth inhibition [3] [%] | growth inhibition [4] | growth inhibition [5] [%] | growth inhibition [6] |
| --- | --- | --- | --- | --- | --- | --- |
| CC(=O)OC(C)C(=O)OCC1OC(OC(=O)C(C)OC(C)=O)C(OC(=O)C(C)OC(C)=O)C(OC(=O)C(C)OC(C)=O)C1OC(=O)C(C)OC(C)=O (configuration not stated) | 7.6 | -13.8 | -10.6 | -42.4% | -12.1 | 7.95% |
| CCCCCCC1(/C=C\c2ccccc2Cl)OCCO1 | 37.6 | 31.5 | 37.5 | -9.6% | 16.9 | 23.3% |
| CCc1cccc(CC)c1N1C(=O)C(=O)C(C(C)=O)C1=O (configuration not stated) | -4.05 | -4.45 | 7.6 | -24.5% | -1.25 | 8.45% |
| COc1c(NC(=O)C(Br)C(Br)C(=O)O)cccc1[N+](=O)[O-] (configuration not stated) | -20.9 | 19.5 | -7.65 | 85% (active) | -2.85 | -2.25% |
| O=C(O)CCC(=O)Nc1ccc(C(=O)O)c(O)c1 | 8.4 | -27.8 | -11.1 | -4.45% | 20.9 | -17.9% |
| CCOC(=O)C(=O)Nc1c(N(CC)CC)n2ccccc2nc1=O | 5.75 | -22.5 | -4.15 | 6.2% | 2.6 | 13.8% |
| CCC1N=C(N)N=C(N)N1c1ccc(Cl)c(Cl)c1 (configuration not stated) | 16.2 | 11.6 | 9.25 | -8.7% | 10.7 | 37.8% |
| NC(CCSCC(F)F)C(=O)O (configuration not stated) | 19.4 | 8.9 | 3.95 | 6.95% | -22 | 25.4% |
| CC1=NN2C(c3ccc(Cl)cc3)=CSC2=NC(C)(C)C1 | 16.6 | -16.9 | -3.1 | 5.8% | -8.6 | -13.2% |
| O=C1CCCC(C(Sc2ccccc2)(Sc2ccccc2)Sc2ccccc2)C1 (configuration not stated) | 62.2 | 5.1 | 65.2 | 37.6% | 21.9 | 81.3% (active) |
| O=C(CN1CCN(Cc2ccccc2)CC1)N1CCCn2c1nc1ccccc1c2=O | -18.1 | -16.6 | -7.9 | 7.6% | 11.9 | -3.85% |
| O=C1c2ccccc2C(=O)N1Br | 0.15 | -19.5 | 6.5 | 10.8% | 3.6 | 18.9% |
| CC(C)(C)OC(=O)C(N)Cc1ccccc1 (configuration not stated) | -5.8 | -6.6 | 20.9 | 0.35% | 3.35 | -22.6% |
| CC1(C)CCC[C@@]2(C)C1C[C@H](O)[C@@]1(C)O[C@@](C)([C@H](O)CO)CCC21 (some centres not stated) | 28.6 | 33 | 56 | 69.1% | 29.2 | 70.9% (active) |
| CCOC(=O)c1ccc(-n2cnc(-c3ccc([N+](=O)[O-])cc3)c2)cc1 | -4.55 | -7.2 | -8.8 | -7.15% | -1.15 | -16.2% |
| C/C(Cc1cccc2ccccc12)=N/NC(N)=O | 2.35 | -27.8 | -19.1 | -8% | -12.1 | -8.45% |
| COCCCC(O)CNC(C)C (configuration not stated) | -11.2 | 7.1 | -16.4 | -18.2% | 0.95 | -5.95% |
| CC(C)C1CC(N(C)C)=CC(=O)N1 (configuration not stated) | -41.5 | 5.95 | 2.75 | -14.4% | 10.8 | 10.9% |
| O=C1S/C(=C2\C(=O)N(CN3CCCCC3)c3ccccc32)C(=O)N1CN1CCCCC1 | 26.6 | -13.1 | -3.85 | 4.65% | -1.1 | 31.1% |

| SMILES | growth inhibition [1] [%] | growth inhibition [2] [%] | growth inhibition [3] [%] | growth inhibition [4] | growth inhibition [5] [%] | growth inhibition [6] |
| --- | --- | --- | --- | --- | --- | --- |
| CC/C=C(\C)C(C#N)(CC)C(=O)OCC (configuration not stated) | 4.65 | -12.7 | -4.6 | 2.75% | -20.4 | 9.2% |
| Oc1ccccc1-c1cc(-c2ccccc2)nc(NCCCCCCNc2nc(-c3ccccc3)cc(-c3ccccc3O)n2)n1 | 9.85 | 3.9 | -12.1 | -24.2% | -6.4 | 11.2% |
| O=C(CCSC(=S)Nc1ccc(Cl)cc1)NNc1ccccc1 | 1.8 | -25.1 | -0.65 | -30.4% | 6.6 | 18.2% |
| CC1=C(/C=C/Cl)CC(Cl)C(C)(Cl)C1 (configuration not stated) | -2.25 | -10.4 | -4.5 | 12.5% | -0.45 | -45.2% |
| COc1cc2c(cc1OC)C1=C(/C=C\C(C)=O)CCN1CC2 | -6.9 | 20.9 | -4.45 | -8.65% | 0.1 | 5.55% |
| O=C(O)c1cccc2cnccc12 | -40.6 | -17.6 | -26.9 | 1.3% | -13.3 | -8.7% |
| O=C(CC(=O)n1nc(-c2ccccc2)c(N=Nc2ccc([N+](=O)[O-])cc2)c1-c1ccccc1)Nc1ccc(Cl)cc1 | 35.6 | 3.1 | 52 | 17.4% | 53 | 23.9% |
| O=C(O)CC(CC(=O)O)c1ccc(F)cc1 | -2 | 0.95 | -10.2 | -2.35% | 2.05 | -8.5% |
| COC(=O)c1nc(SC)[nH]c1CC(N)=O | 43.5 | 22.4 | 20.5 | -22.8% | 32.7 | -15.2% |
| O=C1Nc2ccc3[nH]ncc3c2C1=O | 11.7 | -0.65 | -2.45 | -11.8% | -9.55 | 7.6% |
| CCN(CC)CCC(O)(c1cccc(Cl)c1)C1CCCCC1 (configuration not stated) | -1.4 | -6.25 | -3.1 | -68% | -7.95 | -7.25% |
| CCCCCCCCCCCCCC(=O)NCC(=O)NC(CO)C(=O)NC(CO)C(=O)NC(CCCCN)C(=O)NC(CO)C(=O)NC(CCCCN)C(=O)N1CCCC1C(=O)NC(CCCCN)C(=O)NC(CC(=O)O)C(N)=O (configuration not stated) (Myristoyl-GSSKSKPKD-NH2; configuration not given here) | 7.25 | -2.55 | -3.9 | 6.1% | 10.3 | 14% |
| CC(=O)NNC(=S)N/C=C(\C#N)S(=O)(=O)c1ccc(C)cc1 | -44.5 | -26.4 | -35.5 | -61.3% | -25.8 | -37.6% |
| CCCCOC(=O)OCCOCCOC(=O)OC(C)C(=O)OCCCC (configuration not stated) | -16.9 | -22.4 | -10.2 | -21.3% | 1.7 | 10.8% |
| Cc1ccc(C)c(NC(=O)NCc2ccc(Cl)cc2)c1 | -7.65 | -41.2 | -11.4 | 13.2% | -58.1 | 10.2% |
| COC1C2CC3C4(CCC5C6(C)CCCC53C(C14)N(C)C6)CC21CCC23C4C=C5C6=C(CCC5(CC42)C3O1)C1(C)CC(C6)CN(C)C1 (configuration not stated) | 33.6 | 9.35 | 22.9 | 15.6% | 18.5 | 26.6% |
| CCCCOCN(COCCCC)CC(C)(C)C | 20.9 | 14.7 | -10.8 | 14.7% | 19.4 | 19.3% |
| CCCCCCCCCCCCCCCCCC(=O)OCC(CO)OC(=O)CCCCCCCCCCCCCCCCC (configuration not stated) | 4.45 | -9.65 | 7.3 | 6.95% | 34.1 | 29.7% |
